Assay results reported in ChEMBL document CHEMBL4296182, “CO-ADD screening of NIH NCI Diversity Set V”.
For part of these data: Measured potencies and affinities stand elsewhere.

Assays:
Staphylococcus aureus = test: Antibacterial activity against Staphylococcus aureus MRSA ATCC 43300 (CO-ADD:GP_020); MIC in CAMBH media using NBS plates, by Resazurin F(560/590); type: functional; conditions: Concentration 20 uM, ASSAY_TEST Inhibition of Bacterial Growth, detection method Resazurin, Fluorescence (ex560/em590), MEDIA CAMHB, plate type 384well, CORNING #3640, time 18 hr
Acinetobacter baumannii = test: Antibacterial activity against Acinetobacter baumannii ATCC 19606 (CO-ADD:GN_034); MIC in CAMBH media using NBS plates, by Resazurin F(560/590); type: functional; conditions: Concentration 20 uM, ASSAY_TEST Inhibition of Bacterial Growth, detection method Resazurin, Fluorescence (ex560/em590), MEDIA CAMHB, plate type 384well, CORNING #3640, time 18 hr
Escherichia coli = test: Antibacterial activity against Escherichia coli ATCC 25922 (CO-ADD:GN_001); MIC in CAMBH media using NBS plates, by Resazurin F(560/590); type: functional; conditions: Concentration 20 uM, ASSAY_TEST Inhibition of Bacterial Growth, detection method Resazurin, Fluorescence (ex560/em590), MEDIA CAMHB, plate type 384well, CORNING #3640, time 18 hr
Klebsiella pneumoniae = conditions: Concentration 20 uM; ASSAY_TEST Inhibition of Bacterial Growth; detection method Absorption (OD600); MEDIA CAMHB; plate type 384well; NBS; CORNING #3640; time 18 hr
Candida albicans = conditions: 20 µM
Cryptococcus neoformans = conditions: Concentration 20 uM; ASSAY_TEST Inhibition of Fungal Growth; detection method Resazurin; Absorption (OD600-OD570); plate type 384well; NBS; CORNING #3640

SMILES	Inhibition (Staphylococcus aureus)	Inhibition (Acinetobacter baumannii)	Inhibition (Escherichia coli)	Inhibition (Klebsiella pneumoniae)	Inhibition (Candida albicans)	Inhibition (Cryptococcus neoformans)
O=C(O)c1ccccc1C(=O)Nc1ccccc1[N+](=O)[O-]	3.12%	5.2%	12.47%	12.98%	4.76%	-12.04%
O=C(Nc1cccc([N+](=O)[O-])c1)c1ccc2ccccc2c1O	0.95%	-11.75%	6.76%	12.38%	3.5%	4.47%
CCOC(=O)c1ccc(NC(=O)Oc2cc(C)c(Cl)cc2C(C)C)cc1	20.21%	9.47%	4.16%	12.01%	4.36%	-1.17%
COc1ccc(NC2=CC(=S)NC(C)(C)C2)cc1	11.18%	-15.84%	12.98%	4.99%	2.09%	-8.08%
Nc1ccc(C(=O)C(=O)c2ccc(N)cc2)cc1	-28.54%	-4.51%	-16.8%	1.88%	2.62%	25.61%
N#CNC(=N)c1ccccc1	0.25%	1.21%	-14.26%	9.63%	1.62%	22.72%
O=C(N(c1ccccc1)c1ccccc1)N(c1ccccc1)c1ccccc1	13.33%	0.28%	8.76%	13.27%	9.21%	-13.12%
Cc1cc(NC(=O)NC(=O)c2ccccc2NC(=O)C(C)N)ccc1Oc1ncc(Br)cn1.Cl (stereo not given)	19.83%	-8.48%	11.58%	15.35%	-1.4%	-7.47%
O=C(Cn1ccc(=O)[nH]c1=O)Nc1ccc(C(=O)O)c(O)c1	10.2%	-9.39%	10.79%	11.75%	-1.14%	-6.61%
CCOC(=O)C1(C#N)C(=O)CS/C1=N/c1ccccc1Cl (stereo not given)	19.69%	6.45%	0.68%	8.87%	1.9%	-13.01%
NC(=O)c1cc(C(N)=O)nc(Cl)n1	12.7%	0.04%	10.33%	2.11%	-2.97%	-9.62%
CC1=Nc2ccccc2/C1=C\c1c(C)[nH]c2ccccc12	7.03%	6.7%	0.88%	14.94%	6.28%	-2.97%
CC1CCCC(CC(=O)O)(CC(=O)O)C1 (stereo not given)	-13.43%	0.95%	-5.78%	6.3%	2.72%	-2.12%
CC(C)c1ccc(-c2nc3ccccc3s2)cc1	16.1%	2.02%	4.01%	12.27%	8.12%	-7.1%
NC(=O)Oc1cccc(OC(N)=O)c1	9.68%	-13.95%	4.31%	5.21%	2.21%	-9.78%
c1ccc2c(c1)cnc1ccccc12 [PHENANTHRIDINE]	1.61%	-6.38%	4.54%	11.56%	4.34%	-7.16%
CSc1nc(O)nnc1Sc1ccccc1	-5.45%	-15.47%	6.74%	7.57%	13.4%	-16.19%
O=C(CSc1nc2ccc([N+](=O)[O-])cc2s1)c1ccc2ccccc2c1	-1.33%	12.85%	5.26%	23.99%	1.85%	15.23%
CC12CCC(/C(=N/c3ccc(/N=C4\C(=O)C5(C)CCC4C5(C)C)cc3)C1=O)C2(C)C	-7.11%	-9.62%	14.23%	11.61%	0.19%	-4.9%
NC(=O)Nc1ccc(Nc2ccccc2)cc1	15.79%	-8.02%	5.39%	5.31%	0.18%	-3.95%
